In the library only some 6.2% were active in any assay of this set; here they are far more common.
ATXN viability – Viability Counterscreen for Primary qHTS for Inhibitors of ATXN expression; S2 cells (HEK-293 line with an ATXN2-luciferase reporter) viability, CellTiter-Fluor protease fluorescence, 24 h; Potency, µM (highest dose often 56.7 µM), hits mostly cytotoxic; 400,000 tested, 0.49% active; AID 651635, 2014; further: nearly all actives have a fitted effect of over 40% in size
KB-V1 MDR tox – qHTS assay for MDR1-selective chemotherapeutics: Primary screen using the drug-selected MDR subline cells KB-V1. KB-V1 MDR cells viability, CellTiter-Glo, 72 h. Potency, µM (doses to about 46.1 µM), actives largely listed as cytotoxic. 400,000 tested, 3.4% active; further: on the % scale 0 is the no-effect control and ±100 the full control effect; nearly all actives have a fitted effect of over 60% in size
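Readout: CellTiter-Glo luminescence, 10 min after addition. Cells: KB-V1 MDR subline, 72 h at 37 degrees C with compound. Analysis: corrected, normalized data fitted to concentration-effect curves.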
HT1080NT lethal – qHTS for induction of synthetic lethality in tumor cells producing 2HG: qHTS for the HT-1080-NT fibrosarcoma cell line | HT-1080-NT fibrosarcoma viability, CellTiter-Glo ATP luminescence, 48 h | Potency, µM (series often up to 46.1 µM), for inactives: top-dose activity, negative = less viability, hits mostly cytotoxic | 360,000 tested, 1.6% active | AID 686970, 2013;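 further: NT is the 2HG producing partner of a matched IDH1 knockdown line; 0% = DMSO-treated cells and -100% = media-only wells without cells; nearly all actives have a fitted effect of over 55% in size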
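750 cells/well, RPMI + 5% FBS; 2 h settle, compound pin-transfer, 48 h at 37 degrees C. CellTiter-Glo 10 min RT, luminescence. Normalized to DMSO and media-only wells.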
ATXN2 expr inh – Primary qHTS for Inhibitors of ATXN expression. HEK-293 ATXN2-luciferase reporter, luminescence, 24 h. Potency, µM (series often up to 57 µM), without a hit: at the top dose activity change, negative = inhibition, most hits filed as inhibitors. 360,000 tested, 0.72% active. AID 1745845, 2022; further: on the % scale 0 is the no-effect control and ±100 the full control effect; nearly all actives have a fitted effect of over 55% in size
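qHTS (up to 57 uM final) was run with 24 h compound exposure of reporter cells at 37 °C. Each well was multiplexed: SteadyGlo luminescence measured ATXN2-luciferase expression after a fluorogenic Gly-Phe-AFC viability readout (25 uM final).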
HT1080 IDH1KD tx – qHTS for induction of synthetic lethality in tumor cells producing 2HG: qHTS for the HT-1080-IDH1KD cell line. Potency, µM (series often up to 46.1 µM), without a hit: top-dose activity, negative = toxicity, most hits filed as cytotoxic. AID 686971, 2013. HT-1080 IDH1 knockdown viability, ATP luminescence, 48 h. 360,000 tested, 2% active;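 further: 0% = DMSO wells and -100% = cell-free medium wells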
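Cytotoxicity counter-line: IDH1KD HT-1080, 48 h, CellTiter-Glo. Curves classed by r2, magnitude and activity.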
KB-3-1 cytotox – qHTS assay for MDR1-selective chemotherapeutics: Primary screen using the parental adenocarcinoma cell KB-3-1; Potency, µM (titrated, usually from 46.1 µM), most hits filed as cytotoxic; KB-3-1 viability, CellTiter-Glo ATP luminescence, 72 h; AID 1347075, 2019; 400,000 tested, 1.4% active; further: on the % scale 0 is the no-effect control and ±100 the full control effect; nearly all actives have a fitted effect of over 60% in size
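Here the drug-naive KB-3-1 line serves as comparator for MDR sub-line selectivity; cells received compound titrations, 72 h at 37 °C, then CellTiter-Glo readout.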
Active calls of the source: *; i = inactive; u = inconclusive; x = no result given; ! = repeats disagree; [ ] = another dose, or the depositor's remark. The call rests on the fitted dose curve; in most records, active means well fitted curve in the direction sought with a large enough effect; inconclusive means small, poorly fitted or top-dose-only effect, or another doubt; inactive means no such curve, though single readings can be large; an effect the other way counts as inactive or inconclusive. Potency means the concentration at half of the fitted maximal effect.

SMILES	ATXN viability	KB-V1 MDR tox	HT1080NT lethal	ATXN2 expr inh	HT1080 IDH1KD tx	KB-3-1 cytotox
Oc1ccc(Cl)cc1Cc1cc(Cl)ccc1O	u	u	16µM*	28µM*!	23µM*	i
Oc1ccc(Cl)cc1Cc1ccccc1	u	i	-4%	u	-8%	i
Clc1ccc(COC(Cn2ccnc2)c2ccc(Cl)cc2Cl)c(Cl)c1 (stereo not given)	u	u	23µM*	u	u	i
COc1ccc(Cn2c(O)c(/C=N/NC(=O)c3ccccc3)c(=O)[nH]c2=O)cc1	i	i	-5%	-1%	-4%	i
CN1Cc2cccnc2N(C)Cc2cc(Cl)ccc21	u	16µM*	-1%	u	-5%	u
COc1ccc(-c2nnc(Nc3nc4c(OC)cccc4s3)o2)c(OC)c1	u	u	4µM*	u	3.2µM*	u
CC(C)Oc1ccc(CNC(=O)Oc2ccccc2)cc1	u	i	-3%	u	u	u
C=CCn1c(O)c(/C=C2/C=CC=N2)c(=O)[nH]c1=O	u	u	u	x	u	i
CCOc1cc2c(cc1OCC)-n1cccc1C(c1cc(C)c(OC)cc1C)NC2 (stereo not given)	u	i	-20%	x	-16%	i
CC(=CCCC1=CCC(C2=CC(=O)OC2O)OC1O)CCC1=C(C)CCCC1(C)C (stereo not given)	x	x	x	-6%	x	x
CN(C)C1(CNC(=O)Nc2ccc(Cl)c(Cl)c2)CCCCC1	u	i	21µM*	u	u	i
COc1cccc(C(=O)C2CCCN(Cc3cccc(C)n3)C2)c1 (stereo not given)	u	i	-1%	x	-9%	i
CCC(=O)Nc1ccc(Cl)c(Cl)c1	i	i	-5%	-7%	2%	i
Cc1c(C=O)c2ccccc2n1Cc1ccccc1F	i	u	-19%	-18%	-4%	u
CC(=O)[C@@H]1CC[C@@H]2[C@@H]3CCC4=CC(=O)CC[C@@]4(C)[C@H]3CC[C@]21C	i	x	x	x	x	x
COC(=O)C(Cc1ccc(N(CCCl)CCCl)cc1)N=Cc1ccccc1O (stereo not given)	11µM*	i	u	3.2µM*	26µM*	u
C=CC[C@@H](CC(=O)N(CCO)Cc1ccccc1)C(=O)NC[C@@H](OC(=O)[C@@H](CC=C)CC(=O)OC(C)(C)C)c1ccccc1	20µM*	i	-20%	u	-8%	i
COc1ccc(-n2c(-c3ccc(C)cc3)nc3ccccc3c2=O)cc1	i	i	0%	22%	-1%	i
CC(C)n1c(O)c(C2c3cc(Cl)ccc3Oc3[nH]c(=O)n(C(C)C)c(=O)c32)c(=O)[nH]c1=O (stereo not given)	11µM*	7.3µM*	5.2µM*	4µM*	2.3µM*	8.2µM*
CN(C)C(=O)Oc1ccc(-c2cn3cc(Cl)ccc3n2)cc1	i	4.1µM*	-2%	0%	-11%	i
Nc1c(C(=O)NCCCc2ccccc2)c2nc3ccccc3nc2n1Cc1cccs1	i	15µM*	u	u	-27%	u
Nc1c(C(=O)NCc2ccco2)c2nc3ccccc3nc2n1Cc1ccccc1	x	i	-29%	x	-30%	i
O=C(CCCOc1ccc(Cl)cc1Cl)Nc1cc(S(=O)(=O)N2CCOCC2)ccc1N1CCOCC1	u	6.5µM*	-13%	-21%	-3%	i
CCCOP(=O)(OCCC)C(Nc1cccc(C(F)(F)F)c1)c1ccc(C)cc1 (stereo not given)	i	12µM*	u	-16%	u	u
COC(=O)C1=C(c2cc3ccccc3s2)C[C@@H]2CC[C@H]1N2C(=O)N1CCOCC1	u	i	9.2µM*	u	8.2µM*	u
SMILES	ATXN viability	KB-V1 MDR tox	HT1080NT lethal	ATXN2 expr inh	HT1080 IDH1KD tx	KB-3-1 cytotox
O=P(Nc1ccccc1)(Nc1ccccc1)Oc1ccc(Cl)cc1	u	u	-1%	-3%	u	i
Cc1ccc2[nH]c(C)c(CCNCc3ccco3)c2c1	i	i	-1%	x	-2%	i
COc1ccc(NC(=O)C2Cc3c(-c4cccc(C(C)=O)c4)ccnc3O2)cc1OC (stereo not given)	i	9.2µM*	u	u	u	5.2µM*
COc1cccc(OC)c1C1=NCC(=O)Nc2c1oc1ccc(Br)cc21	u	u	u	0%	2.9µM*	i
C=CCN1CC[C@]23CCCC[C@H]2[C@H]1Cc1ccc(O)cc13	i	x	x	-2%	x	x
Oc1ccc(-[n+]2c(-c3ccccc3)cc(-c3ccccc3)cc2-c2ccccc2)cc1	u	i	12µM*	13µM*	21µM*	i
COc1ccc(OCC(=O)N2CCN(Cc3cc(=O)n4nc(-c5ccccc5C)sc4n3)CC2)cc1	i	i	x	-21%	x	i
O=C(c1ccc(CS(=O)(=O)c2ccccc2)o1)N1CCC2(CC1)OCCO2	i	13µM*	12%	4%	1%	i
CC(C)c1ccc(N2C(=O)NC(=O)/C(=C\C=C\c3ccco3)C2=O)cc1	28µM*	u	4.1µM*	u	5.8µM*	u
CCCCn1c(N)c(C(=O)NCc2cccs2)c2nc3ccccc3nc21	i	13µM*	u	-30%	u	u
Cc1ccc(-n2c(O)c(C=NCCN3CCOCC3)c(=O)[nH]c2=O)cc1	i	u	u	3%	9%	i
CN1C(=O)C(=Cc2ccccc2OCCOc2ccc([N+](=O)[O-])cc2)C(=O)N(C)C1=O	u	i	u	-12%	u	i
FC(F)(F)c1ccc2c(c1)nnn2C1CCN(Cc2nnnn2Cc2ccccc2)CC1	i	u	-25%	-11%	u	i
Cn1c(CNC(=O)c2ccco2)nnc1SCC(=O)N1c2ccccc2Sc2ccccc21	u	i	-5%	-22%	1%	i
Cc1cc(-n2c(/C=C/c3cccs3)nc3ccccc3c2=O)ccc1Br	x	i	x	x	x	i
Cc1ccc(-c2nc3ccccc3c(=O)n2-c2cc(C)ccn2)cc1	u	15µM*	15%	7%	1%	i
CC(=O)NCCc1c[nH]c2ccccc12	i	i	0%	7%	7%	i

Bioassay records as filed in PubChem BioAssay.
